# Measurements as given in PubChem BioAssay AID493162 (ICCB-Longwood Screening Facility, Harvard Medical School, 2011).
# Among all 46,000 compounds or so, about 430 (0.93%) were called active. The entries come from a sample that favours actives as a whole. Unmarked numbers belong to inactive results. No stated cut-off is given here; in the data, active means normalized absorbance mostly below about 85% (no sharp cut-off); inactive means mostly above about 86%.
# Tested on: Vaccinia virus DNA polymerase (E9) processive complex
# Experiment: vaccinia E9 polymerase processive synthesis inhibitors, primary screen, biochemical, absorbance (AID 493162)
# Conditions: in vitro processive DNA synthesis, absorbance read-out; stronger effect = lower value; concentration not given here
row,SMILES,normalized absorbance
1,COC(=O)Nc1cn(Cc2ccccn2)c(=O)c2ccccc12,112%
2,CS(=O)(=O)c1nc2ccccc2[nH]1,103%
3,O=C(CSc1nc2ccc(N=Cc3cc(Br)ccc3O)cc2s1)Nc1ccccc1,100%
4,O=C1/C(=C/c2ccc(N3CCOCC3)cc2)CCc2ccccc21,100%
5,COc1cccc(C2=Nc3ccccc3C2=O)c1,99.2%
6,CC(C)=CCC(O)C1=CC(=O)c2c(O)ccc(O)c2C1=O (configuration not stated),81.9% (active)
7,CC(=O)N1CCc2c(sc(NC(=O)C(C)C)c2C(N)=O)C1,119%
8,CCOc1ccc2nc(NC(=O)C3CC3)sc2c1,100%
9,COc1ccc(/C=N/n2c(C)cc(C)cc2=O)cc1,100%
10,O=C1c2ccccc2-c2nn(CC(=O)N3CCOCC3)c3cccc1c23,92.9%
11,CCCn1c[n+](CC(=O)C(C)(C)C)c2ccccc21,101%
12,Cc1nc(N2CC(C)OC(C)C2)c2c3c(sc2n1)CCC3 (configuration not stated),100%
13,O=C(NCCCN1CCOCC1)c1cc2c(s1)CCC2,82.2%
14,S=c1cc(-c2ccccc2)oc(-c2ccccc2)c1,99.9%
15,COc1ccc(-c2nnn(-c3cccc(C(F)(F)F)c3)c2N)cc1OC,112%
16,O=c1[nH]c(-c2ccc(F)cc2)nc2ccccc12,102%
17,O=C(Nc1ccc2nc(SCC(=O)N3CCc4ccccc43)sc2c1)c1ccccc1Cl,100%
18,CC(=O)Nc1ccc2c(c1)CN(C1CCCCC1)CO2,89%
19,Cc1nc(SCC(=O)c2ccc(Cl)cc2)c(C#N)c(C)c1C,99.7%
20,COC(=O)c1ccc(Cn2nc(C)c(Cl)c2C)cc1,92.4%
21,O=C(NCCc1ccccc1)C(C(=O)c1ccccc1)n1ccccc1=O (configuration not stated),104%
22,Cc1ccc(NCC(O)c2ccc(Cl)cc2)cc1 (configuration not stated),102%
23,CC(C)(C)c1cn2c3ccccc3nc2n1CCCO,96.5%

row,SMILES,normalized absorbance
1,COC(=O)c1coc(-c2ccccc2)n1,102%
2,Cc1nc2cc(Cl)ccc2c(=O)n1-c1nc2ccccc2[nH]1,103%
3,COc1ccc(C2CC(=O)n3nc(-c4ccccc4)nc3S2)cc1OC (configuration not stated),100%
4,Nc1ccc(-c2nc3ccccc3[nH]2)c(N)c1,99.3%
5,Cn1c(NCc2ccccc2)nc2ccccc21,101%
6,Cc1cc(S(=O)(=O)N2CCN(Cc3ccccc3)CC2)c(C)cc1Cl,71.9%
7,CN(C)CCN=c1cc(-c2ccccc2)oc2ccc(Cl)cc12,25.3% (active)
8,CNC(=O)CSc1nc2ccccc2[nH]1,99.5%
9,CC(=O)Nc1sc(C)nc1-c1ccccc1,99.1%
10,O=C(O)CC(c1ccccc1)c1cc(Cl)ccc1O (configuration not stated),73.5% (active)
11,Cc1cc(C(=O)OCC(=O)N2C(C)CCCC2C)c2ccccc2n1 (configuration not stated),106%
12,Cn1nnnc1SCC(=O)Nc1nccs1,104%
13,CCN(CC)c1ccc(C=Nc2cc(C)cc(C)c2)cc1,100%
14,CCc1nc2ccccc2n1CC(=O)N(c1ccccc1)C(C)C,99.6%
15,O=C(CCc1nc(-c2ccccc2)no1)N1CCCCC1,94.1%
16,COc1ccccc1NC(=O)c1cccc(N2C(=O)C3CC=CCC3C2=O)c1 (configuration not stated),89.3%
17,O=c1[nH]c(=S)[nH]cc1S(=O)(=O)c1ccc(F)cc1,99.5%
18,CSC1=NCCN1S(=O)(=O)c1ccc(Br)cc1,110%
19,CNC(=O)Nc1ccc(C(=O)NC)cc1,101%
20,CC(C)Oc1cccc(NC(=O)Cc2ncc(C(F)(F)F)cc2Cl)c1,103%
21,O=C(O)CSc1ccc2ccccc2c1Br,85.4% (active)
22,CCOc1cccc(NC(=O)c2cc(=O)c3ccccc3o2)c1,100%
23,O=C(O)CCc1nc2cc(Cl)ccc2n(Cc2ccccc2)c1=O,98.8%

row,SMILES,normalized absorbance
1,Cc1ccccc1Nc1nn2c(=O)c3ccc(C(=O)NCc4ccccc4Cl)cc3nc2s1,96.3%
2,CC(NC(=O)Nc1ccc2c(c1)N(C)C(=O)c1ccccc1S2)c1ccccc1 (configuration not stated),110%
3,CCOC(=O)c1c(C)oc2ccc(OC(=O)c3ccco3)cc12,99.5%
4,COCc1cc(Cl)nc(-c2ccccc2)n1,103%
5,CCOC(=O)CSc1nc(N)c2c3c(sc2n1)CCC3,95.7%
6,O=S(=O)(Cc1ccc(Cl)cc1)N1CCc2ccccc2C1,107%
7,CCCNS(=O)(=O)c1ccc2c(c1)oc(=O)n2CC(=O)OCC,99.1%
8,CS(=O)(=O)N1CCN=C1SCc1cccnc1,66.5% (active)
9,CC12CCC3C(CC=C4CC(OC5CCCCO5)CCC43C)C1CCC2=O (configuration not stated),100%
10,Cc1cc(C)cc(Oc2coc3c(CN4CCCCCC4)c(O)ccc3c2=O)c1,100%
11,O=c1c(/C=N\O)coc2ccc(F)cc12,79.3%
12,ClCc1csc(-c2ccccc2)n1,96.4%
13,Brc1ccccc1C1OCC2(CO1)COC(c1ccccc1Br)OC2 (configuration not stated),100%
14,CC(C)(C)c1cc(C(F)(F)F)n2ncnc2n1,99.9%
15,Cc1ccc(N2NC(=O)/C(=C/C=C/c3ccco3)C2=O)cc1C,99.9%
16,CN(C(=O)COC(=O)c1cnc(Cl)c(Cl)c1)c1ccccc1,101%
17,O=S(=O)(c1cccc2cccnc12)N1CCN(c2cccc(Cl)c2)CC1,101%
18,CCCCN1N=C(C)CC1=O,99.9%
19,CCN1CCCC1CNC(=O)c1cc2c(=O)n(C)c3ccccc3c2n1C (configuration not stated),51.4% (active)
20,N#Cc1ccccc1NC(=O)CSc1ccccc1,105%
21,O=c1c2cccc3c2c(nn1CN1CCCCC1)-c1ccccc1-3,76% (active)
